# High-throughput results (PubChem BioAssay)
# HP1b binding inh: HTS for Inhibitors of HP1-beta Chromodomain Interactions with Methylated Histone Tails. Chromobox protein homolog 1 (Homo sapiens), P83916. AlphaScreen HP1-beta / biotin-H3K9me3 peptide binding. Potency, µM (highest dose often 114 µM), most hits filed as inhibitors. 390,000 compounds, 0.56% hits; further: nearly all actives have a fitted effect of over 70% in size
# Target sequence (P83916 whole entry, looked up): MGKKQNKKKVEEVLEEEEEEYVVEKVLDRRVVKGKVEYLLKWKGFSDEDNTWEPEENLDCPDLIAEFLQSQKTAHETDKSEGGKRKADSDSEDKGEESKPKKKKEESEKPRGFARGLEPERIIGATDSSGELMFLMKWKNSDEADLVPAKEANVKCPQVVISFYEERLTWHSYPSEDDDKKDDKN
#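 AlphaScreen: HP1-beta (50 nM) preformed 30 min with biotin-H3(1-18)K9me3 peptide (50 nM) in PBS pH 7.4, 0.01% Tween-20. Compound added for 30 min at RT, then streptavidin donor/nickel chelate acceptor beads (10 ug/mL) for 30 min.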
# G9a inh: qHTS Assay for Inhibitors of Histone Lysine Methyltransferase G9a | 350,000 compounds, 8.8% hits | G9a H3K9 monomethylation, AlphaScreen, 2 h | Potency, µM (top dose mostly 102 µM), hits mostly inhibitors | Histone-lysine N-methyltransferase EHMT2 (Homo sapiens), Q96KQ7; further: nearly all actives have a fitted effect of over 75% in size
# Target sequence (Q96KQ7 913-1193 limits assumed): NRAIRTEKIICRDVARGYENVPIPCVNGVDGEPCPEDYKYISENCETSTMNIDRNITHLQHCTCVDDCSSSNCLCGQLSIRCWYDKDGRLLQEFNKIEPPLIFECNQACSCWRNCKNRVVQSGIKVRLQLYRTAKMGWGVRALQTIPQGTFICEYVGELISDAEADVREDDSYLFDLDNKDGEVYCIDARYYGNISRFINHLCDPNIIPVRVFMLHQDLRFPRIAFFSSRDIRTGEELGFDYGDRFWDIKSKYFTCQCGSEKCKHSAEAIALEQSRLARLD
#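 Enzyme 20 nM + cpd, 15 min RT; add b-H3K9 pep 500 nM / SAM 20 uM; 2 h RT; anti-H3K9me1 Ab 0.5 ug/mL + SA donor / anti-rabbit acceptor beads 20 ug/mL each, 10 min; AlphaScreen read.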
# JMJD2A Tudor: qHTS Assay for Inhibitors of JMJD2A-Tudor Domain. Potency, µM (doses to about 114 µM), actives largely listed as inhibitors. 390,000 compounds, 4.4% hits. AlphaScreen JMJD2A-Tudor / H3K4me3 peptide binding; further: nearly all actives have a fitted effect of over 50% in size
# PLK1 PBD inh: qHTS for Inhibitors of PLK1-PDB (polo-like kinase 1 - polo-box domain): Primary Screen. Serine/threonine-protein kinase PLK1 (Homo sapiens), P53350. Plk1 PBD binding of FITC phosphopeptide, fluorescence polarization. AID 720504, 2013. 360,000 compounds, 2.8% hits. Potency, µM, most hits filed as inhibitors; further: series mostly up to about 57 µM; nearly all actives have a fitted effect of over 65% in size
# VDR inh: Inhibitors of the vitamin D receptor (VDR): qHTS; Vitamin D3 receptor (Homo sapiens), P11473; Potency, µM, usual class: inhibitors; VDR-SRC2-3 peptide fluorescence polarization, 2 h; 400,000 compounds, 0.93% hits
#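 Signal is fluorescence polarization, reporting how far test compounds block the interaction of VDR with the SRC2-3 coregulator peptide after a 2 h room-temperature incubation.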
# BAZ2B block: qHTS Assay for Inhibitors of BAZ2B; AlphaScreen BAZ2B-H3K14Ac peptide displacement; Potency, µM (series often up to 114 µM), usual class: inhibitors; 360,000 compounds, 4.4% hits; further: nearly all actives have a fitted effect of over 60% in size
#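 AlphaScreen displacement of biotin-H3(5-23)K14Ac peptide (50 nM final) from BAZ2B (50 nM final) in PBS pH 7.4, 0.01% Tween-20; complex preformed 30 min RT, then compounds (top 110 uM) 30 min RT, beads 20 min dark.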
# Hits are given with their value; . = inactive; ? = inconclusive; / = not tested or not shown; [ ] = remark or other dose. A selection: hits, their analogues and other compounds. The true share with any hit is near 11%. The call rests on the fitted dose curve; in most records, active means well fitted curve in the direction sought with a large enough effect; inconclusive means small, poorly fitted or top-dose-only effect, or another doubt; inactive means no such curve, though single readings can be large; an effect the other way counts as inactive or inconclusive.
SMILES,HP1b binding inh,G9a inh,JMJD2A Tudor,PLK1 PBD inh,VDR inh,BAZ2B block
COc1ccc(NS(=O)(=O)c2ccc3c(c2)CCN3C(=O)CCC(=O)O)cc1Cl,.,.,.,/,.,.
N#Cc1c(C(F)(F)F)cc(-c2cccs2)nc1SCc1ccccc1F,.,.,.,/,.,.
CCN(CC)S(=O)(=O)c1ccc(C(=O)NC2=C(C(=O)OC)SCC2)cc1,.,.[12.7 µM],40µM,.,.,?
O=C(O)CCCCCN1C(=O)/C(=C/c2cn(-c3ccccc3)nc2-c2cccs2)SC1=S,?,/,32µM,27µM,.,/
CN(C)C(=O)c1cc(C(=O)c2ccc(C(F)(F)F)cc2F)c[nH]1,.,.,.,.,.,.
CCn1c(=O)c([N+](=O)[O-])c(NCCN(C)C)c2ccccc21,.,56.2µM,.,.,.,.
CC(=O)OCC1=C(C(=O)O)N2C(=O)C(NC(=O)Cn3nc(C(F)F)c(Cl)c3C)C2SC1 (stereo unspecified),.,50.1µM,.,.,.,.
O=C(O)c1ccccc1C=NNc1ccc([N+](=O)[O-])cn1,.,/,.,.,.,/
COc1ccccc1-c1nc(S(=O)(=O)c2ccc(Cl)cc2)c(N2CCCCCC2)o1,.,?,.,/,.,.
CCOc1ccc2nc(NC(=O)CSc3cn[nH]n3)sc2c1,.,.,.,.,.,.
Cc1cccc(Nc2c([N+](=O)[O-])cc(C(=O)N3CC(=O)Nc4ccccc43)cc2[N+](=O)[O-])c1,.,11.2µM,?,.,.,?
Cc1cc(C)c(NS(=O)(=O)c2ccc(-c3coc(C)n3)cc2)c(C)c1,.,.,.,/,.,.
O=C(O)c1cccc(S(=O)(=O)N2CCN(Cc3ccc4c(c3)OCO4)CC2)c1,.,.,.,.,.,.
CC(C)(C)C(=O)c1sc(Nc2ccccc2)nc1N,?,25µM,56µM,.,.,50µM
CCOC(=O)c1ccc2c(c1)N(CC(=O)Nc1ccc(C)cc1C)C(=O)c1ccccc1S2,.,.,.,/,.,.
Cn1c(=O)c(=O)n(C)c2cc(S(=O)(=O)CCC(=O)N3CCOCC3)ccc21,.,.,?,27µM,?,.
C#CCOCCOCCOCCNc1nc(N2CCN(C(=O)[C@H](CCCN=C(N)N)n3cc(C(N)[C@@H](C)CC)nn3)CC2)nc(N2CCN(C(=O)[C@H](CCC(=O)O)n3cc([C@@H](N)CCCCN)nn3)CC2)n1 (stereo partly specified),.,/,89µM,.,.,/
CC(=O)C1=C(O)C(=O)N(Cc2ccccc2)C1c1ccco1 (stereo unspecified),.,50.1µM,?,.,.,?
Cc1ccc2c(CN3CCN(Cc4ccccc4)CC3)cc(=O)oc2c1,.,.,.,.,.,.
Cc1ccc(Cl)cc1-n1nnc(-c2nsc(NC(=O)c3ccccc3Cl)n2)c1C,.,.,.,/,.,.
O=C(N/N=C\CCc1ccccc1)c1ccco1,?,.,?,15µM,?,.
CN(C)c1ccc(/C=C/C(=O)c2c(O)c3ccccc3oc2=O)cc1,.,/,.,.,?,?
NNC(=O)CCn1nnc2ccccc21,.,/,.,.,.,.
O=C/C=C/c1c(-c2ccccc2)cc2oc3ccccc3cc1-2,6.3µM,8.9µM,6.3µM,.,35µM,3.5µM
COc1ccc(Cl)cc1NC(=O)CN(C)CC(=O)Nc1c(C)n(C)n(-c2ccccc2)c1=O,.,.[12.7 µM],.,.,.,.
SMILES,HP1b binding inh,G9a inh,JMJD2A Tudor,PLK1 PBD inh,VDR inh,BAZ2B block
COCCSc1nnc(NC(=O)COC)s1,.,.[2.33 µM],.,.,.,.
CCN(CC)c1ncnc2sc3c(c12)CCC3,.,40µM,.,.,.,.
CC[C@]12c3[nH]c4cc(-c5ccco5)ccc4c3CCN1C(=O)[C@@H](CC(=O)NCCC1=CCCCC1)C[C@@H]2C(=O)N1CCN(C(=O)C2CC2)CC1,.,/,?,21.2µM,?,/
Cc1ccc(OC(C)C(=O)N2CC(=O)Nc3ccccc32)cc1 (stereo unspecified),.,3.5µM,.,.,.,.
CCOC(=O)c1[nH]cnc1C(=O)N[C@@H](C)c1ccccc1,.,.[0.501 µM],.,.,.,56.2µM
Cc1cccc(S(=O)(=O)NC2CCN(C#N)C2)c1 (stereo unspecified),/,/,.,/,/,/
CN(C)S(=O)(=O)c1ccc(Cl)c(NC(=O)COC(=O)CCC2CCCCC2)c1,.,/,.,.,.,/
OC1CCCN(CC(O)c2ccccc2)C1 (stereo unspecified),.,3.16µM,39.8µM,.,.,50.1µM
COc1ccc2c(C)cc(C)nc2n1,.,.[12.7 µM],.,.,.,.
Cc1cc(C)n(CC(=O)N2CCCC(N3CCN(Cc4ccc5c(c4)OCO5)CC3)C2)n1 (stereo unspecified),.,79µM,.,.,.,.
COc1ccccc1-n1cc(CN2CCCC(CO)(Cc3cccc(Cl)c3)C2)cn1 (stereo unspecified),.,/,.,.,.,?
Cc1cc(=O)[nH]c(N2CCCC2)n1,.,.,.,.,.,.
CN=c1sc(C(=O)Nc2cccc(Cl)c2)cc(=O)n1C,.,.,45µM,?,.,.
COc1cc(/C=C/c2cccc[n+]2C)ccc1OCC(=O)Nc1ccccc1C,.,.,.,.,.,.
COc1ccccc1S(=O)(=O)Cc1ccc(C(=O)NCCN2CCCCCC2)o1,.,50µM,.,?,.,.
CCOC(=O)C(=NCCCN1CCOCC1)NNc1cccc(C(F)(F)F)c1,.,50µM,.,.,.,?
CCOC(=O)Cc1csc(N)n1,.,?,.,.,.,.
CN(C)Cc1c(O)ccc2ccccc12,.,7.9µM,.[11.4 µM],?,.,.
Cc1ccc(N(CC(=O)N2CCOCC2)S(=O)(=O)c2ccccc2)cc1,.,.,.,.,.,.
O=C(N/N=C/c1cc([N+](=O)[O-])ccc1O)c1cccc2ccccc12,/,/,/,/,/,.
COc1ccc(C(=O)N2CCCC(CNC(=O)c3ccccc3Cl)C2)o1 (stereo unspecified),.,.,.,.,?,.
O=C(Cn1nc(-c2ccc(Cl)cc2)c2ccccc2c1=O)NCC1CCCO1 (stereo unspecified),?,.,35µM,13µM,?,.
COc1cc(C(C)=O)ccc1OCCCN1CCC(Cc2ccccc2)CC1,?,35µM,?,.,.,56µM
COc1cc(/C=N/c2oc(C)c(C)c2C#N)cc(Br)c1O,.,10µM,?,.,.,?
O=C(Nn1cnnc1)c1cc([N+](=O)[O-])cc([N+](=O)[O-])c1,.,.,.,.,.,.
COc1ccc(CNS(=O)(=O)c2cc3c(cc2Cl)NC(=O)CO3)cc1,.,.,.,.,.,?
C=CCc1c(C)nc2c(C)cccc2c1SC(=N)N,.,/,.,.,.,.
